Among the test systems are K-562 leukemia; MALME-3M melanoma; MDA-MB-231 breast; RXF 393 renal; SF-268 CNS; SF-295 CNS; SF-539 CNS; UACC-257 melanoma; M14 melanoma; HCT-15 colon; HT29 colon; SNB-75 CNS; SNB-19 CNS; U251 CNS; PC-3 prostate; SK-MEL-5 melanoma; UACC-62 melanoma; LOX IMVI melanoma; SK-MEL-28 melanoma; SK-MEL-2 melanoma.
Common to all, as to test: NCI-60 one-dose screen, 48 h (100 = growth as untreated, 0 = no growth, -100 = all killed)
Conditions in all cases: 10 µM unless noted

Compounds without any hit were thinned out: in the full panel of roughly 83,000, 20% have a hit.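 96-well plates, one dose, 48 hours. Percent growth reported; active if below 10.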 A number with no mark means an inactive call. Calls of active or inactive are those of the source.

On to `CN1CCN(Cc2ccc(NC(=O)c3cncc(C#Cc4cnc5[nH]ncc5c4)c3)cc2C(F)(F)F)CC1`, for which the growth with K-562 leukemia is 3.87% (active); in the test on MALME-3M melanoma it was -27.9% (active); in the test with MDA-MB-231 breast, -23.8% (active); with RXF 393 renal, -2.95% (active); in the test with SF-268 CNS, 37.7%; in the test on SF-295 CNS it was 35.4%. Also, the growth in the test with SF-539 CNS was 13%; in the test on UACC-257 melanoma, 40.5%; in the test on M14 melanoma, 8.74% (active); in the test on HCT-15 colon, 19.4%; in the test with HT29 colon, 22.7%; in the test with SNB-75 CNS, 64%. The growth with SNB-19 CNS was 59.3%; in the test on U251 CNS, 31.3%; with PC-3 prostate it was 42.3%; with SK-MEL-5 melanoma, 43.4%; with UACC-62 melanoma it was 1.56% (active); with LOX IMVI melanoma, 2.34% (active). In addition, the growth in the test with SK-MEL-28 melanoma is 1.4% (active); with SK-MEL-2 melanoma, -49.6% (active).

With `CSCCC(C(=O)O)N1C(=O)/C(=C/c2ccc(O)c(O)c2)SC1=S` (stereo not given), the growth was 109% in the test with K-562 leukemia; 101% in the test with MALME-3M melanoma; 97.1% in the test with MDA-MB-231 breast; 125% in the test with RXF 393 renal; 97.6% in the test on SF-268 CNS; 96.5% in the test on SF-295 CNS. Also, the growth in the test on SF-539 CNS is 95.7%; in the test on UACC-257 melanoma it was 104%; in the test with M14 melanoma, 101%; with HCT-15 colon, 100%; with HT29 colon it was 105%; with SNB-75 CNS, 93.6%. Also, the growth was 97.9% in the test on SNB-19 CNS; 93.4% with U251 CNS; 99.2% in the test with PC-3 prostate; 99.9% with SK-MEL-5 melanoma; 93.7% in the test with UACC-62 melanoma; 103% with LOX IMVI melanoma. Moreover, the growth is 99.5% with SK-MEL-28 melanoma and 133% in the test on SK-MEL-2 melanoma.

Turning to `CCC/C=C/C=C/C(=O)N[C@@H](Cc1cc(F)cc(F)c1)C(=O)N[C@@H]1C(=O)N2CCC[C@H]2C(=O)N2CCCC[C@H]2C(=O)N[C@@H](C)C(=O)N2C[C@H](C)C[C@H]2C(=O)O[C@H]1C`, the growth was 17.6% in the test on K-562 leukemia; 30.8% in the test on MALME-3M melanoma; 28.7% in the test with MDA-MB-231 breast; 46.3% with RXF 393 renal; 31.3% in the test with SF-268 CNS; 10.3% in the test on SF-295 CNS. Moreover, the growth is 38.3% with SF-539 CNS; 17% in the test with UACC-257 melanoma; 16.5% in the test with M14 melanoma; 16.2% with HCT-15 colon; 9.05% (active) with HT29 colon; 28.5% in the test on SNB-75 CNS. For the same molecule, the growth with SNB-19 CNS is 25.8%; in the test on U251 CNS, 26.8%; with PC-3 prostate it was 14.5%; in the test on SK-MEL-5 melanoma, 10.5%; in the test with UACC-62 melanoma, 13.6%; in the test with LOX IMVI melanoma, -25.3% (active). In addition, the values for the growth with SK-MEL-28 melanoma and in the test with SK-MEL-2 melanoma were 29% and -12.9% (active), respectively.

As for `CCN(CC)c1ccc(C=O)c(OCc2cn(CC(=O)Nc3ccc(Cl)cc3)nn2)c1`, the growth with K-562 leukemia was 51.7%; in the test with MALME-3M melanoma it was 91.5%; in the test with MDA-MB-231 breast, 80.4%; with RXF 393 renal, 34.1%; in the test with SF-268 CNS, 84.6%; in the test on SF-295 CNS, 65.8%. Moreover, the growth with SF-539 CNS was 75%; in the test on UACC-257 melanoma, 108%; with M14 melanoma, 87.7%; in the test on HCT-15 colon, 61.4%; in the test with HT29 colon it was 73.2%; in the test with SNB-75 CNS, 103%. For the same molecule, the growth with SNB-19 CNS is 69%; in the test on U251 CNS it was 53.7%; in the test with PC-3 prostate it was 56.2%; in the test on SK-MEL-5 melanoma, 92.7%; with UACC-62 melanoma, 58%; with LOX IMVI melanoma it was 58.8%. In addition, the growth is 92.7% in the test on SK-MEL-28 melanoma and 89.7% in the test with SK-MEL-2 melanoma.

With `O=C(CN1C(=O)/C(=C/c2ccccc2)SC1=S)N1CCOCC1`, the growth in the test on K-562 leukemia was 77.4%; with MALME-3M melanoma, 83.6%; in the test with MDA-MB-231 breast, 95.2%; with RXF 393 renal, 105%; in the test on SF-268 CNS, 102%; in the test with SF-295 CNS, 103%. Moreover, the growth with SF-539 CNS was 95.8%; with UACC-257 melanoma, 95.8%; in the test with M14 melanoma, 88.5%; in the test on HCT-15 colon, 88.2%; with HT29 colon, 112%; in the test on SNB-75 CNS, 98.9%. For the same molecule, the growth in the test on SNB-19 CNS is 99%; in the test on U251 CNS, 102%; in the test on PC-3 prostate, 108%; in the test with SK-MEL-5 melanoma, 97%; in the test on UACC-62 melanoma, 93.4%; with LOX IMVI melanoma it was -34.9% (active). Moreover, the growth was 96.5% in the test with SK-MEL-28 melanoma and 125% in the test on SK-MEL-2 melanoma.

As to `COc1cc2nc(-c3ccc(C(F)(F)F)cc3)cc(OCCCNCC3CCCO3)c2cc1OC` (stereo not given), the growth is 10.2% in the test on K-562 leukemia; -15.6% (active) with MALME-3M melanoma; 18.2% in the test on MDA-MB-231 breast; 3.22% (active) in the test on RXF 393 renal; 59.5% in the test with SF-268 CNS; -33.6% (active) in the test on SF-295 CNS. In addition, the growth is 45.5% in the test on SF-539 CNS; -38.7% (active) in the test on UACC-257 melanoma; -66.5% (active) in the test with M14 melanoma; 13.7% with HCT-15 colon; -7.81% (active) in the test on HT29 colon; 8.73% (active) in the test with SNB-75 CNS. In addition, the growth in the test on SNB-19 CNS was 75.3%; in the test on U251 CNS it was 55.7%; with PC-3 prostate, 45.4%; in the test with SK-MEL-5 melanoma it was 4.75% (active); with UACC-62 melanoma, -22.1% (active); with LOX IMVI melanoma, -13.4% (active). Besides, the growth with SK-MEL-28 melanoma was -26.8% (active); in the test with SK-MEL-2 melanoma, 91.7%.

With `Fc1ccc(-c2cc3nc(C(Cl)Cl)nc(-c4ccc(Cl)cc4)n3n2)cc1`, the growth in the test with K-562 leukemia is 24.3%; in the test with MALME-3M melanoma, 37.4%; in the test on MDA-MB-231 breast it was 7.4% (active); with RXF 393 renal, -55.5% (active); with SF-268 CNS, 26.2%; in the test on SF-295 CNS it was 9.78% (active). Also, the growth in the test with SF-539 CNS was 21%; in the test with UACC-257 melanoma it was 39.1%; in the test with M14 melanoma, 22.3%; in the test on HCT-15 colon, 12.1%; in the test with HT29 colon, -35% (active); in the test on SNB-75 CNS, -2% (active). Besides, the growth in the test on SNB-19 CNS is 6.37% (active); in the test with U251 CNS, -58.1% (active); in the test with PC-3 prostate, 22.8%; with SK-MEL-5 melanoma, 76.9%; in the test with UACC-62 melanoma it was 53.1%; in the test on LOX IMVI melanoma, 70.9%. For the same molecule, the growth with SK-MEL-28 melanoma was 11.6%; in the test on SK-MEL-2 melanoma, 89.4%.
